From PubChem BioAssay
Shown are actives, neighbours in structure and some others; about 19% of the full set was active somewhere.
IL1B secr inh: inhibitors of inflammasome signaling (IL-1 beta secretion); THP-1 LPS/ATP IL-1B secretion, AlphaLISA, 16 h; stronger effect = lower value; AID 743279; actives 4.7% (n = 360,000); activity change, % at 57.5 µM; in the data active means activity change below about -50%; inconclusive means mostly about -30% to -49%; further: on the % scale 0 is the no-effect control and ±100 the full control effect
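THP-1 cells pretreated 1 hr with compounds (up to 57.5 uM final), then stimulated with LPS (250 ng/mL final) plus ATP (1.25 mM final); secreted IL-1B measured by AlphaLISA after 16 hr, decreased signal indicating inhibition.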
DT40 TDP1 no CPT: qHTS for Inhibitors of human tyrosyl-DNA phosphodiesterase 1 (TDP1): qHTS in cells in absence of CPT; Potency, µM (highest dose often 46.2 µM), for the others: at the top dose activity change, negative = growth inhibition, most hits filed as inhibitors; DT40 Tdp1-/- hTDP1 cells, no CPT, ATP luminescence, 48 h; actives 15% (n = 420,000); AID 686978, 2013; further: potency means the concentration at half of the fitted maximal effect; on the % scale 0 is the no-effect control and ±100 the full control effect; nearly all actives have a fitted effect of over 55% in size
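Compound effects on proliferation are scored in DT40 Tdp1-/-;hTDP1 cells in the absence of CPT. ATP levels (CellTiter-Glo luminescence) are recorded after a ≥48 hr, 37 °C incubation.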
TDP1 block: TDP1 (human) enzyme inhibition; recombinant TDP1, AlphaScreen DNA substrate cleavage; Potency, µM (series often up to 130 µM), for the others: at the highest dose activity change, negative = inhibition, actives largely listed as inhibitors; actives 0.28% (n = 350,000); further: potency means the concentration at half of the fitted maximal effect; on the % scale 0 is the no-effect control and ±100 the full control effect; nearly all actives have a fitted effect of over 40% in size
Target sequence (Q9NUW8 whole entry, looked up): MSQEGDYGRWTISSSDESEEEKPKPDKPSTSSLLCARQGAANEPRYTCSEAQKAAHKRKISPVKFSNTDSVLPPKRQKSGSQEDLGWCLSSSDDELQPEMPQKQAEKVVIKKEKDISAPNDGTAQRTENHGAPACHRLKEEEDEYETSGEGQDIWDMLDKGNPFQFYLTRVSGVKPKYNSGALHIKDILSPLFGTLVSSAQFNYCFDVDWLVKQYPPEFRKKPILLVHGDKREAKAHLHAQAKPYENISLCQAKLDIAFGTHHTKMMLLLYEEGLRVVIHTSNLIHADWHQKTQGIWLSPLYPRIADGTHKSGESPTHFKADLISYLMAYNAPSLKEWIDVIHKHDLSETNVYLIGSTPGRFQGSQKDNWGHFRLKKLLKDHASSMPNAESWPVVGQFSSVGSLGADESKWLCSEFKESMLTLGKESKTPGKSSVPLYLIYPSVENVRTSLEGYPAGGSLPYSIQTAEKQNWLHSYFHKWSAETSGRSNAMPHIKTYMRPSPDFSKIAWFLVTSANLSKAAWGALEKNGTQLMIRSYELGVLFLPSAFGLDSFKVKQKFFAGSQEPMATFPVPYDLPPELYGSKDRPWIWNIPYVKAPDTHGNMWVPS
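Signal: AlphaScreen proximity between streptavidin donor and anti-FITC acceptor beads on intact substrate. Reaction: Tdp1 1 nM, substrate 15 nM final, 5 min RT after 15 min compound preincubation.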
HepG2 tox: HepG2 cytotoxicity, counter-screen for TGF-b inhibitors. HepG2 CAGA-GFP viability, ATP luminescence, 18 h. actives 0.76% (n = 410,000). Potency, µM (top dose mostly 46.1 µM), for inactives: at the top dose activity change, negative = cytotoxicity, most hits filed as cytotoxic; further: potency means the concentration at half of the fitted maximal effect
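HepG2 CAGA-GFP cells (1000/well, DMEM with 1% FBS) received compound, then TGF-beta at 500 pg/mL final, and were incubated 18 hours at 37 degrees C. Viability was read by CellTiter-Glo luminescence. Media-only wells were set as complete cell-killing and DMSO as no toxicity.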
TGFb inhibitor: inhibitors of TGF-b signaling; HepG2 CAGA-GFP TGF-b/SMAD3 reporter, GFP fluorescence, 18 h; TGF-beta stimulated, 500 pg/mL final; actives 1.2% (n = 410,000); Potency, µM (top dose mostly 46.1 µM), for the others: at the top dose activity, negative = inhibition, hits mostly inhibitors; further: potency means the concentration at half of the fitted maximal effect; on the % scale 0 is the no-effect control and ±100 the full control effect; nearly all actives have a fitted effect of over 65% in size
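Inhibition was scored as loss of TGF-beta-induced (500 pg/mL final, 18 hours, 37 degrees C) GFP in HEPG2 cells carrying a CAGA-GFP reporter, in DMEM with 1% FBS. Well GFP was summed per cell; Activity was normalised to unstimulated and stimulated DMSO wells, then concentration-response fitting.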
DT40 TDP1 CPT: DT40-hTDP1 cell growth loss with CPT; chicken DT40 Tdp1-/-;hTDP1 cells + 20 nM CPT, ATP luminescence, 48 h; Potency, µM (doses to about 46.2 µM), for inactives: at the top dose activity change, negative = growth inhibition, actives largely listed as inhibitors; actives 12% (n = 420,000); AID 686979; further: potency means the concentration at half of the fitted maximal effect; on the % scale 0 is the no-effect control and ±100 the full control effect; nearly all actives have a fitted effect of over 55% in size
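Chicken DT40 Tdp1-/- cells complemented with human TDP1, 400 cells/well, exposed to compounds plus 20 nM camptothecin for at least 48 h at 37 C; viability read as ATP content by CellTiter-Glo luminescence.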
Active calls of the source: *; i = inactive; ? = inconclusive; nt = not tested or not shown; ! = not active in a repeat; [ ] = another dose, or the depositor's remark. Unless noted, the call rests on the fitted dose curve; in most records, active means well fitted curve in the direction sought with a large enough effect; inconclusive means small, poorly fitted or top-dose-only effect, or another doubt; inactive means no such curve, though single readings can be large; an effect the other way counts as inactive or inconclusive.

SMILES	IL1B secr inh	DT40 TDP1 no CPT	TDP1 block	HepG2 tox	TGFb inhibitor	DT40 TDP1 CPT
CC(C)c1ccc(NC(=O)C(Cc2ccccc2)NS(=O)(=O)c2ccc3c(c2)oc(=O)n3C)cc1 (centres undefined)	nt	?	2%	-15%	-10%	?
COc1ccc(CCC(=O)NCc2nc3cccnc3n2Cc2ccc(C)cc2)cc1	nt	23µM*	3%	-22%	nt	?
CCOCCCN(C(=O)Cn1nnc(-c2ccc(C)o2)n1)C(C(=O)NC1CCCC1)c1ccc(C)o1 (centres undefined)	-52*	?	5%	7%	-22%	?
COc1ccc2c(c1)sc1ncc(C(=O)NCc3ccccc3F)c(=O)n12	nt	-7%	4%	-3%	-8%	13%
Nc1c2c(nc3sc4c(c13)CCCC4)CCCCCC2	32	13µM*	-1%	0%	11%	?
CCOc1ncccc1C(=O)Nc1cccc(C(=O)Nc2cccc(S(=O)(=O)CCO)c2)c1	?	7.3µM*	6%	2%	20%	?
Cc1cc(-c2csc(Nc3ccccn3)n2)ccc1F	-58*	21µM*	nt	-20%	?	?
CCSc1nnc(NC(=O)C2CC=CCC2C(=O)O)s1 (centres undefined)	0	-1%	56µM*	2%	-3%	-14%
CCc1cccc(NC(=O)c2nnn(Cc3ccc(SC)cc3)c2N)c1	nt	-2%	3%	-28%	-28%	-2%
Cc1cc(C)c(NC(=O)CNC(=O)CSc2nnc(N)s2)c(C)c1	9	-12%	-5%	0%	-15%	19%
CCCCn1c(=N)c(C(=O)NC2CCCCC2)cc2c(=O)n3cccc(C)c3nc21	nt	0%	4%	-4%	-1%	6%
O=C(Nc1ccc2nc(-c3ccccc3)[nH]c2c1)c1ccco1	0	21µM*	5%	-4%	-4%	?
COc1ccc(CCN2C(=O)N(c3ccc(F)cc3)C(=O)C2CC(=O)Nc2ccc(F)c(F)c2)cc1 (centres undefined)	nt	21µM*	1%	-60%	?	12µM*
CCOC(=O)Cn1c(=O)cc(C(F)(F)C(F)(F)F)c2c(C)nn(CC)c21	nt	?	-3%	-19%	-11%	-29%
Cc1ccc(S(=O)(=O)N2CCN(Cc3noc(CCC(=O)N4CCCCC4)n3)CC2)c(C)c1	nt	?	3%	-20%	-21%	-28%
CCN(CC)C(=O)CSCc1cnn(-c2ccccc2)c1-n1cccc1	-21	16µM*	-4%	-1%	-9%	?
CCOc1ccc(CCNC(=O)CN2C(=O)c3cccnc3Oc3ccc(Cl)cc32)cc1	-10	21µM*	0%	-37%	?	?
CN1CCN(CCCNC(=O)Cn2ncc3c4ccccc4n(C)c3c2=O)CC1	-2	-2%	-5%	9%	18%	-4%
CCCC(=O)c1cc(F)c(N2CCN(S(=O)(=O)c3ccccc3)CC2)cc1C	-59*	11µM*	4%	-24%	-27%	16µM*
Cc1ccccc1-c1cccc(CN2CCN(C)C(CCO)C2)c1 (centres undefined)	-54*	4%	nt	-23%	0%	-23%
CC1C(=O)N(Cc2cn(CCC3OCCO3)nn2)CCS(=O)(=O)N1Cc1ccc(-c2ccc(F)cc2)cc1 (centres undefined)	17	?	nt	-32%	?	?
C=CC[C@@H](Cc1ccc(F)cc1)C(=O)OC[C@@H]1CCCN1C(=O)[C@@H](CC=C)CC(=O)N[C@@H](CO)Cc1ccccc1	-10	18µM*	-1%	-17%	?	?
Cc1nc(C/C(=N\N)c2ccc(O)cc2O)cs1	31	-10%	3%	4%	16%	-5%
CSCCC(NC(=O)c1ccccc1)C(=O)N1CCN(C(=O)c2ccccc2)CC1 (centres undefined)	5	1%	0%	-4%	2%	-24%
FC(F)(F)c1ccc(CSc2ccccn2)cc1	-61*	-26%	-3%	-21%	-3%	-3%
SMILES	IL1B secr inh	DT40 TDP1 no CPT	TDP1 block	HepG2 tox	TGFb inhibitor	DT40 TDP1 CPT
COc1ccc(C)cc1NC(=O)C(Sc1nnc(Nc2cc(C)ccc2OC)s1)c1ccccc1 (centres undefined)	-4	?	6%	3%	-39%	?
O=C(NC(=S)NN1CCCCC1c1cccnc1)c1ccc(Cl)cc1Cl (centres undefined)	-15	26µM*	5%	6%	0%	?
CCN(Cc1ccncc1)Cc1ccc2c(c1)CN(C(=O)c1ccc(OC)cc1)CCO2	nt	-27%	nt	nt	nt	-1%[9.04 µM]
O=S(=O)(Nc1ccc(N=Nc2ccccc2)cc1)c1ccccc1	-88*	?	8%	-37%	?	?
CCOc1ccc(Nc2nc(Cc3nnc(SCC(=O)N(CC)CC)n3C)cs2)cc1	-2	-28%	-2%	20µM*	?	-16%
COc1ccc(-c2cc(C(=O)Oc3ccc(Br)cc3)c3ccccc3n2)cc1	nt	-28%	nt	68%	85%	-18%
C[C@@H]1CCCCO[C@H](CN(C)S(=O)(=O)c2cccs2)[C@H](C)CN([C@@H](C)CO)C(=O)c2cc(NC(=O)NC3CCCCC3)ccc2O1	-16	12µM*	nt	1%	16%	18µM*
O=C(COC(=O)c1cc(Br)ccc1O)Nc1cc(S(=O)(=O)N2CCCC2)ccc1Cl	17	-2%	-2%	-3%	-3%	-4%
Cc1cccc(OCc2nc(C#N)c(N3CC(C)CC(C)C3)o2)c1 (centres undefined)	-10	?	9%	-14%	-17%	6.5µM*
Cc1nc2ccccc2n(CC(=O)Nc2cc(Cl)cc(Cl)c2)c1=O	13	15µM*	2%	-2%	3%	9.2µM*
Cn1c2ccccc2c2ncn(CCCN3CCOCC3)c(=O)c21	13	-15%	4%	-25%	-1%	-3%
CCOC(=O)/C(C#N)=C1\Nc2ccccc2N=C1N(CC(C)C)CC(C)C	-59*	18µM*	-2%	-28%	1%	?
COC(=O)c1ccc2c(c1)N(Cc1cc(C)ccc1C)C(=O)c1ccccc1S2=O (centres undefined)	nt	nt	4%	nt	nt	nt
CCCCC(=O)Nc1cccc(-c2nc3ncccc3o2)c1	-25	-28%	6%	-1%	-2%	-21%
Cc1ccc(NC(=O)CSc2nccn2-c2ccccc2)cc1	nt	?	12%	-22%	0%	?
